Here are results for 14 compounds from PubChem BioAssay (NCI).

Some test systems named below: T-47D breast; BT-549 breast; MDA-MB-435 melanoma; SW-620 colon; MCF7 breast; HCT-116 colon; HCC-2998 colon; KM12 colon.
What all share (assay): NCI-60 one-dose screen, 48 h (100 = growth as untreated, 0 = no growth, -100 = all killed)
What all share (details): 10 µM unless noted

Each structure is given as a SMILES string. The panel holds about 83,000 compounds, 20% with a hit somewhere; the sample as a whole holds those more often.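 48-hour exposure, single concentration, 96-well plates; percent growth endpoint where 0 means no net growth. Active: below 10.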 Values without a mark were called inactive. Calls of active or inactive are those of the source.

With `CN1CCN(c2ccc(NC(=O)c3cncnc3Nc3ccc(OCc4ccccn4)c(Cl)c3)cc2)CC1`, the growth is 53.7% in the test with T-47D breast; 77.9% in the test with BT-549 breast; -60.2% (active) in the test on MDA-MB-435 melanoma; 4.15% (active) in the test on SW-620 colon; 26.5% in the test on MCF7 breast; -48% (active) in the test on HCT-116 colon. Moreover, the growth in the test on HCC-2998 colon is 67.4%; with KM12 colon it was 49.3%.
As for `CCOC(=O)Cn1c(O)c(N=Nc2ccc(S(N)(=O)=O)cc2)c2cc(Br)ccc21`, the growth with T-47D breast was 78.1%; in the test with BT-549 breast it was 119%; with MDA-MB-435 melanoma, 92%; in the test on SW-620 colon, 62.7%; in the test with MCF7 breast it was 84%; in the test with HCT-116 colon it was 13.9%. The growth in the test on HCC-2998 colon is 95.5%; with KM12 colon, 70.7%.
Consider `COc1ccccc1Nc1nc2c(s1)C1=CC[C@H]3[C@@H]4CC[C@H]([C@H](C)CCCC(C)C)[C@@]4(C)CC[C@@H]3[C@@]1(C)CC2`, for which the growth in the test on T-47D breast was 105%; with BT-549 breast, 110%; in the test with MDA-MB-435 melanoma, 103%; in the test with SW-620 colon, 101%; with MCF7 breast, 113%; with HCT-116 colon, 102%. The growth with HCC-2998 colon and with KM12 colon was 101% throughout.
`COc1ccc2[nH]cc(-c3nc(-c4c[nH]c5ccncc45)cs3)c2c1`: the growth in the test with T-47D breast is 61.5%; in the test on BT-549 breast, 74%; in the test with MDA-MB-435 melanoma, -76.3% (active); in the test with SW-620 colon it was -61.4% (active); with MCF7 breast it was 5.44% (active); with HCT-116 colon, -62% (active). Also, the growth in the test on HCC-2998 colon was -45.8% (active); with KM12 colon it was 21.1%.
Consider `Cn1cc(-c2csc(-c3ccc(Cl)cc3)n2)c2cccnc21`, for which the growth in the test on T-47D breast is -23.5% [100 µM] (active); in the test with BT-549 breast, -38.1% [100 µM] (active); in the test on MDA-MB-435 melanoma, -6.61% [100 µM] (active); in the test with SW-620 colon, -62% [100 µM] (active); in the test with MCF7 breast it was -35.2% [100 µM] (active); in the test on HCT-116 colon it was -62% [100 µM] (active). In addition, the growth with HCC-2998 colon is -91.9% [100 µM] (active); in the test with KM12 colon it was -82.4% [100 µM] (active).
Take `CCOC(=O)/C=C1\S/C(=N\Nc2cc(=O)[nH]c3ccc(Cl)cc23)N(c2ccccc2)C1=O`: the growth with T-47D breast was 66.8%; with BT-549 breast, 93.7%; in the test on MDA-MB-435 melanoma, 96.3%; with SW-620 colon, 77.3%; with MCF7 breast it was 34.3%; with HCT-116 colon, 38.9%. For the same compound, the growth in the test with HCC-2998 colon is 105%; in the test on KM12 colon, 98.5%.
For the compound `O=C(O)c1ccc(-n2cc(/C=N/Nc3ccc(F)cc3)c(-c3cc4ccccc4oc3=O)n2)cc1`, the growth in the test on T-47D breast was 63.7%; in the test on BT-549 breast, 80%; in the test on MDA-MB-435 melanoma, 77.5%; in the test on SW-620 colon it was 64.5%; in the test on MCF7 breast it was 66.1%; with HCT-116 colon, 56.5%. Further, the values for the growth with HCC-2998 colon and in the test with KM12 colon were 88.3% and 77.7%, respectively.
Regarding `Cc1ccc(-c2nc3nc(-c4ccccc4)nc(N4CCNCC4)c3o2)cc1`, the growth with T-47D breast is -68.4% (active); in the test on BT-549 breast, -71.9% (active); with MDA-MB-435 melanoma, -87.4% (active); in the test on SW-620 colon, -69.4% (active); with MCF7 breast it was -66.2% (active); in the test on HCT-116 colon it was -77.1% (active). The growth is -86.8% (active) with HCC-2998 colon and -87.9% (active) in the test with KM12 colon.
With `O=C(O)CCCN1C(=O)/C(=C/C(Cl)=C/c2ccccc2)SC1=S`, the growth is 45.3% in the test on T-47D breast; 7.71% (active) with BT-549 breast; -14.9% (active) with MDA-MB-435 melanoma; 7.33% (active) in the test on SW-620 colon; 14.2% with MCF7 breast; -54.2% (active) in the test with HCT-116 colon. The growth with HCC-2998 colon is 5.79% (active); in the test with KM12 colon, 13.6%.
For `C=C1C(=O)O[C@H]2[C@H]1CC/C(COC(=O)N[C@H]1C[C@H](O[C@H]3C[C@](O)(C(=O)CO)Cc4c(O)c5c(c(O)c43)C(=O)c3c(OC)cccc3C5=O)O[C@@H](C)[C@H]1O)=C\CC[C@@]1(C)O[C@@H]21`, the growth in the test on T-47D breast was 29.7%; in the test with BT-549 breast, 22.7%; with MDA-MB-435 melanoma it was 66%; in the test with SW-620 colon, 1.42% (active); in the test with MCF7 breast it was 12.1%; in the test with HCT-116 colon it was 7.69% (active). Also, the growth in the test with HCC-2998 colon was 99.3%; in the test with KM12 colon, 90.1%.
Take `N#Cc1cccc(F)c1`: the growth was 101% with T-47D breast; 111% in the test with BT-549 breast; 105% in the test with MDA-MB-435 melanoma; 109% with SW-620 colon; 112% in the test with MCF7 breast; 106% with HCT-116 colon. Also, the growth with HCC-2998 colon is 118%; in the test on KM12 colon, 110%.
Regarding `O=C(CSc1nnc2n1S(=O)(=O)c1ccccc1N2c1ccccc1)Nc1nc2ccc(F)cc2s1`, the growth in the test on T-47D breast was 98.4%; in the test on BT-549 breast it was 97.1%; with MDA-MB-435 melanoma it was 101%; in the test on SW-620 colon it was 109%; in the test on MCF7 breast, 93.5%; in the test with HCT-116 colon, 93.5%. Moreover, the figures for the growth with HCC-2998 colon and with KM12 colon were 95.6% and 108%, respectively.
Regarding `CNC(=O)c1cc(Oc2ccc3nc(NC(C)=O)sc3c2)ccn1`, the growth with T-47D breast was 90.7%; in the test with BT-549 breast it was 96.9%; in the test on MDA-MB-435 melanoma, 102%; with SW-620 colon, 112%; in the test on MCF7 breast, 98.9%; with HCT-116 colon it was 89.2%. In addition, the values for the growth in the test on HCC-2998 colon and in the test with KM12 colon were 107% and 98.2%, respectively.
For the compound `CCN(C(=O)N1CCN(c2cc3c(cc2F)c(=O)c(C(=O)O)cn3C2CC2)CC1)c1nc(-c2ccc(Cl)cc2)cs1`, the growth was 22.3% in the test with T-47D breast; -8.09% (active) in the test on BT-549 breast; 17.9% in the test on MDA-MB-435 melanoma; 18.3% in the test with SW-620 colon; 9.42% (active) in the test on MCF7 breast; 9.89% (active) in the test on HCT-116 colon. For the same compound, the growth with HCC-2998 colon is 25%; in the test with KM12 colon, 13.1%.
